Several values for one entry are separate records, joined by “and”; a condition that tells them apart may be missing. Equal values may be shown once. About 2,000 (36%) of roughly 5,500 compounds were called active. About 18% were inconclusive and are not listed. Cut-off read from the data, not from the text of the source: active = normalized growth mostly below about 0.91 (no sharp cut-off); inconclusive = no clear call, values can overlap the other calls; inactive = mostly above about 0.92. This is one part of the list.
Assay: chemical genetic growth profiling, strain panel (AID 1159580);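 note: tested at 20 µM; growth read once vehicle control cultures reached saturation at 30 °C; 1 = growth at the plate median or of vehicle wells; lower values mean less growth of the strain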
Details: S. cerevisiae deletion strains, growth OD

Measured: normalized growth

COc1ccc2c(c1)c(CC(=O)OCC(=O)O)c(C)n2C(=O)c1ccc(Cl)cc1
inactive: locus YAL013W, strain DEP1, hits give low values 1.01 | locus YAL021C, strain ccr4, hits give low values 0.982 | locus YAL026C, strain drs2, hits give low values 1.01 | locus YAL030W, strain snc1, hits give low values 0.99 | locus YBL061C, strain skt5, hits give low values 1 | locus YBR009C, strain hhf1, hits give low values 0.991 | locus YBR021W, strain FUR4, hits give low values 1.01 | locus YBR023C, strain chs3, hits give low values 1.01 | locus YBR171W, strain sec66, hits give low values 0.978 | locus YBR229C, strain ROT2, hits give low values 1.02 | locus YBR231C, strain swc5, hits give low values 0.973 | locus YBR279W, strain paf1, hits give low values 1.01 | locus YCL011C, strain gbp2, hits give low values 1.02 | locus YCL016C, strain dcc1, hits give low values 1.01 | locus YCL029C, strain bik1, hits give low values 1.04 | locus YCL069W, strain vba3, hits give low values 1 | locus YCR088W, strain abp1, hits give low values 1.01 | locus YDL005C, strain med2, hits give low values 0.979 | locus YDL035C, strain GPR1, hits give low values 1.02 | locus YDL040C, strain nat1, hits give low values 0.995 | locus YDL074C, strain BRE1, hits give low values 1.01 | locus YDL101C, strain DUN1, hits give low values 1.02 | locus YDL134C, strain PPH21, hits give low values 1.02 | locus YDL185W, strain tfp1, hits give low values 1.02 | locus YDL192W, strain arf1, hits give low values 1.02 | locus YDR001C, strain nth1, hits give low values 1.01 | locus YDR069C, strain doa4, hits give low values 0.996 | locus YDR101C, strain arx1, hits give low values 1.02 | locus YDR137W, strain rgp1, hits give low values 1.02 | locus YDR150W, strain NUM1, hits give low values 1.02 | locus YDR159W, strain sac3, hits give low values 0.964 | locus YDR162C, strain NBP2, hits give low values 1.01 | locus YDR195W, strain ref2 0.939 | locus YDR297W, strain sur2, hits give low values 1 | locus YDR318W, strain mcm21, hits give low values 1.02 | locus YDR334W, strain swr1, hits give low values 1 | locus YDR335W, strain msn5, hits give low values 0.989 | locus YDR388W, hits give low values 1.01 | locus YDR392W, strain spt3, hits give low values 1.03 | locus YDR502C, strain sam2, hits give low values 1.03 | locus YEL003W, strain gim4, hits give low values 0.988 | locus YEL037C, strain rad23, hits give low values 1 | locus YEL061C, strain CIN8 (second series), hits give low values 0.995 | locus YEL061C, strain CIN8, hits give low values 1.01 | locus YER015W, strain faa2, hits give low values 1 | locus YER016W, strain bim1, hits give low values 1.01 | locus YER110C, hits give low values 1.02 | locus YER111C, strain swi4, hits give low values 0.991 | locus YER155C, strain BEM2 (second series), hits give low values 0.989 | locus YER155C, strain BEM2, hits give low values 1.01 | locus YER167W, strain BCK2, hits give low values 1.01 | locus YFR010W, strain ubp6, hits give low values 0.994 | locus YGL078C, strain dbp3, hits give low values 1.01 | locus YGL086W, strain mad1, hits give low values 1.01 | locus YGL167C, strain pmr1, hits give low values 0.987 | locus YGL173C, strain kem1, hits give low values 0.976 | locus YGL227W, strain vid30, hits give low values 0.999 | locus YGL240W, strain doc1, hits give low values 0.982 | locus YGL248W, strain PDE1, hits give low values 1.01 | locus YGL253W, strain hxk2, hits give low values 1.01 | locus YGR078C, strain PAC10, hits give low values 1.02 | locus YGR135W, strain pre9, hits give low values 1.02 | locus YGR229C, strain SMI1, hits give low values 1.02 | locus YGR252W, strain gcn5, hits give low values 0.987 | locus YHR013C, strain ard1, hits give low values 1.09 | locus YHR027C, strain rpn1, hits give low values 0.999 | locus YHR030C, strain SLT2, hits give low values 1.02 and 0.958 | locus YHR079C, strain IRE1 (second series), hits give low values 1.01 | locus YHR079C, strain IRE1, hits give low values 0.941 | locus YHR094C, strain hxt1, hits give low values 1.01 | locus YHR129C, strain ARP1, hits give low values 1 | locus YHR142W, strain chs7, hits give low values 1.01 | locus YHR200W, strain rpn10, hits give low values 1.01 | locus YIL066C, strain RNR3, hits give low values 1.02 | locus YIL073C, strain SPO22, hits give low values 1.06 | locus YIL125W, strain kgd1, hits give low values 1.01 | locus YIR030C, strain dcg1, hits give low values 1.02 | locus YJL092W, strain hpr5, hits give low values 0.981 | locus YJL095W, strain BCK1 (second series), hits give low values 1.01 | locus YJL095W, strain BCK1, hits give low values 1.05 and 0.968 | locus YJL115W, strain asf1, hits give low values 0.992 | locus YJL129C, strain trk1, hits give low values 0.979 | locus YJL134W, strain LCB3, hits give low values 1.01 | locus YJL154C, strain vps35, hits give low values 0.992 | locus YJL164C, strain tpk1, hits give low values 1.03 | locus YJL166W, strain qcr8, hits give low values 0.974 | locus YJL168C, strain set2, hits give low values 1.01 | locus YJL187C, strain SWE1 (second series), hits give low values 1.03 | locus YJL187C, strain SWE1, hits give low values 1.01 | locus YJR043C, strain POL32, hits give low values 1.03 | locus YJR066W, strain TOR1, hits give low values 0.89
